# Assay results published in article PMC4336329 (PLoS ONE, 2015).
# In all, about 310,000 compounds went through this assay and about 14,000 (4.5%) showed an effect of 50% or more. Effects have a minus sign here. This is one part of a sample in which strong results are shown more often than they occur.
# Molecular target: human ether-à-go-go-related gene (hERG) potassium channel (human, UniProt Q12809)
# Test: primary screen, population patch clamp on CHO cells stably expressing hERG; higher = less effect of the substance
# 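Note: peak tail current of the secondary pulse compared with the same well before compound.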
# Chain of human ether-à-go-go-related gene (hERG) potassium channel (Q12809 whole entry, looked up): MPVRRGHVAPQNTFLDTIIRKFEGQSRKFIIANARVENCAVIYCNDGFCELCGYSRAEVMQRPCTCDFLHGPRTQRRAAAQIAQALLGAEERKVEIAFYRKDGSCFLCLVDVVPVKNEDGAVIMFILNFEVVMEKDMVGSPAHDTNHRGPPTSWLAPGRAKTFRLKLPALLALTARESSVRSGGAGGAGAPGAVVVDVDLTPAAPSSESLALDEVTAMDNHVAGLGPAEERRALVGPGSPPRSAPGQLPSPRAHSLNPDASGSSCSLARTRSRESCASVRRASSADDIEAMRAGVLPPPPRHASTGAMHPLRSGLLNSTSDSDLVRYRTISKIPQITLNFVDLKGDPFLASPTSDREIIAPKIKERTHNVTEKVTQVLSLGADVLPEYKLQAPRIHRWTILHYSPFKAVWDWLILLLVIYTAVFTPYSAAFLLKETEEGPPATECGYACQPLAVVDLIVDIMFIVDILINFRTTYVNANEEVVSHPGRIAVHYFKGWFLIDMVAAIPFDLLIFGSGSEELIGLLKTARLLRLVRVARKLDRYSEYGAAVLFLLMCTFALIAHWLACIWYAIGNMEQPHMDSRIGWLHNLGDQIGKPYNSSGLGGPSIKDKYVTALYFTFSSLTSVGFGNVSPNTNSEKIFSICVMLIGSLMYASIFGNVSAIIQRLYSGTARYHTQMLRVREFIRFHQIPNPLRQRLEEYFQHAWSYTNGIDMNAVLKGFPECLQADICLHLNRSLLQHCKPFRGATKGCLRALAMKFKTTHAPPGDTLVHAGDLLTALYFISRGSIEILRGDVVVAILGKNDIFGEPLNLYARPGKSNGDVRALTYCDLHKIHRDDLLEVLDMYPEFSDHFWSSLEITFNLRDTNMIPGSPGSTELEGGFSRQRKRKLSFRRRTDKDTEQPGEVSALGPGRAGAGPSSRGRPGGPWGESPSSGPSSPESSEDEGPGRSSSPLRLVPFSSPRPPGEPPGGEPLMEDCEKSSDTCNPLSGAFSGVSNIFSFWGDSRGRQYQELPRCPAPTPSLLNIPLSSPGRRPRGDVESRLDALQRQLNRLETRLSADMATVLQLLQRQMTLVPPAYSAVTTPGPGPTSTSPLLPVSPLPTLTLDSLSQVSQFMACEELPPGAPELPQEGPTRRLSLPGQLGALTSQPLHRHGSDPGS
row,SMILES,"hERG current change (%, negative = inhibition) at 10uM"
1,CCOc1ccccc1CNC(=O)CCC(=O)N1Cc2ccccc2Oc2ncccc21,-3.62%
2,COc1ccc(C2CN(C)CC2C(=O)c2ccc(C)cc2)cc1Cl (stereo not shown),-63%
3,O=C1NC(Cc2ccccc2)c2nc3ccccc3c(=O)n2-c2cc(Cl)ccc21 (stereo not shown),11.4%
4,CCOC(=O)CCCn1ncn2c(cc3occc32)c1=O,-0.3%
5,CCOC(=O)C1(CCc2ccccc2)CCN(C(=O)Cc2nonc2C)CC1,-21.4%
6,NC(=O)C(c1ccc(Sc2ccccc2)nn1)c1ccc(Cl)cc1Cl (stereo not shown),-43.9%
7,O=[N+]([O-])c1ccc(CN2CCN(c3nc4ccccc4s3)CC2)cc1,-1.07%
8,COc1ccc(CN(C(=O)c2ccco2)C2CCS(=O)(=O)C2)cc1 (stereo not shown),-1.27%
9,O=C(NCc1ccccc1)c1ccc(Cl)c(NC2=NC3CS(=O)(=O)CC3S2)c1 (stereo not shown),-0.123%
10,O=c1ccc(-c2ccc([N+](=O)[O-])cc2)nn1-c1ccccc1,-55%
11,COc1cc(OC)cc(-c2c(-c3cccs3)c3cc(-c4cnc(OC)nc4)ccc3n2C)c1,1.57%
12,CCN1C(=NCCc2cccnc2)N[C@@H](c2ccccc2)C(C(=O)OC)=C1C,-51.2%
13,O=C(O)c1cccc(Nc2ncnc3ccccc23)c1,17.3%
14,CCn1nc(C(=O)OCC(=O)NC(C)C)c2ccccc2c1=O,8.88%
15,COCCn1nnnc1CN(CCc1ccc(OC)c(OC)c1)Cc1cc2ccc(C)cc2[nH]c1=O,-42.8%
16,O=C(NCc1ccc(Cl)cc1)c1ccc(CS(=O)Cc2cccc(Cl)c2)o1 (stereo not shown),-53.5%
17,O=C(NNC(=O)c1ccc(-n2cncn2)c([N+](=O)[O-])c1)c1ccccc1,9.34%
18,CCN(CC)C(=O)/C(=C\c1cccc([N+](=O)[O-])c1)NC(=O)c1ccco1,-24%
19,O=C(CN(Cc1ccco1)C(=O)CNS(=O)(=O)c1ccc(F)cc1)NCc1ccccc1,-28.4%
20,COc1ccc(OCC(O)CN2CCC(CN3C(=O)c4cccc5cccc(c45)C3=O)CC2)cc1.Cl (stereo not shown),-59.1%
21,COCCNC(=O)Cn1cc(C(=O)c2ccccc2F)c2ccccc21,12.5%
22,COc1ccc(CCNC(=O)C(=O)Nc2ccc3nc4n(c(=O)c3c2)CCCCC4)cc1OC,-27.3%

row,SMILES,"hERG current change (%, negative = inhibition) at 10uM"
1,CCC(=O)N1CCN(c2nc(C)nc3sc(C)c(C)c23)CC1,-62%
2,Cc1nc2nc(SCC(=O)Nc3cccc(F)c3)[nH]c2cc1Br,23.2%
3,COc1ccc(/C=N/N2CCN(c3ccccc3OC)CC2)cc1OC,-19.7%
4,O=C(NCCCN1CCC(Cc2ccccc2)CC1)c1ccc2nc(N3CCOCC3)sc2c1,-66.2%
5,C[n+]1cc(-c2ccccc2)n2c1CCCCC2.[I-],4.03%
6,CC1CCCCN1c1ncnc2ccccc12.Cl (stereo not shown),-7.46%
7,Cc1cc(NC(=O)c2ccc([N+](=O)[O-])cc2)n(CCC#N)n1,11%
8,COc1ccc(OCCNC(=S)Nc2cccc3ccccc23)cc1,3.79%
9,CCCCC(=O)NC(Nc1cc(C)ccn1)(C(=O)OCC)C(F)(F)F (stereo not shown),2.5%
10,CN(CCOc1ccccc1)C(=O)C1CCC(=O)N(CCN2CCOCC2)C1 (stereo not shown),16.5%
11,O=C(CN1C(=O)C2CCCCC2C1=O)Nc1nc(-c2ccc(F)cc2)cs1 (stereo not shown),5.21%
12,O=C1CC(c2ccccc2)SC(N(c2ccccc2)c2ccccc2)=N1 (stereo not shown),-0.167%
13,CCOc1ccc(C2CC(=O)N(Nc3ccc([N+](=O)[O-])cc3[N+](=O)[O-])C2=O)cc1 (stereo not shown),-51.7%
14,O=c1cc(CO)occ1OCc1cccc(F)c1,-9.93%
15,CSc1ccc(CN2CCCC(CNC(=O)c3ccc(F)cc3)C2)cc1 (stereo not shown),-70.8%
16,Cc1cc(C)[n+](-c2ccc(Oc3ccccc3)c(S(=O)(=O)[O-])c2)[nH]1,13.6%
17,COCCn1c(SCCCC(=O)c2ccc(Br)cc2)nnc1-c1ccncc1,-60.7%
18,Cc1ccc(-n2ncc3c2CC(C)(C)CC3NC(=O)CCc2cccnc2)cc1 (stereo not shown),-63.9%
19,COc1cc2ccccc2cc1C(=O)Nc1ccccc1N1CCN(S(C)(=O)=O)CC1,6.35%
20,COc1cc(S(=O)(=O)N2CCCCC2)ccc1NC(=O)c1ccccc1Cl,-24.6%
21,Cc1sc2nc(C(C)Nc3ccccc3N3CCOCC3)[nH]c(=O)c2c1C (stereo not shown),11.1%
22,CC(=O)Nc1ccc(OCC(O)CN2CCN(c3cc(Cl)ccc3C)CC2)cc1 (stereo not shown),-30.8%

row,SMILES,"hERG current change (%, negative = inhibition) at 10uM"
1,O=C(CN1CCC(C(=O)c2cccc(Cl)c2)CC1)Nc1ccc(C(=O)O)cc1,16%
2,Cc1sc2ncnc(Sc3nnnn3-c3ccc(Cl)cc3)c2c1C,11.2%
3,CCc1nnc(NC(=O)c2c(-c3ccccc3)noc2C)s1,10.2%
4,CC(C)OC(=O)/C(C#N)=C\c1cccnc1,26.3%
5,c1ccc2c(c1)nc(NC1CCCCC1)c1nncn12,-35.2%
6,CCCCc1ccc(S(N)(=O)=O)cc1,15.7%
7,NSc1nc(N)c2nc(-c3ccccc3)c(-c3ccccc3)nc2n1,4.96%
8,CCC(C(=O)Nc1cccc(C(F)(F)F)c1)c1ccccc1 (stereo not shown),3.89%
9,COc1ccc(CN(C)C(=O)Cc2ccc(S(=O)(=O)N3CCOCC3)s2)cc1OC,7.58%
10,CCCCN(C)C(=O)c1cn(CC)c2ccc(S(=O)(=O)N(C)C)cc2c1=O,8.08%
11,O=C(CCC(=O)N1CCOCC1)c1ccc(F)cc1,36.5%
12,COc1ccc(NC(=O)CN2C(=O)C(C)Oc3ccccc32)c(OC)c1 (stereo not shown),-10.4%
13,CCOC(=O)c1c(CC(C)C)csc1NC(C)=O,-2.62%
14,COC(=O)c1ccc(N2CCN(S(=O)(=O)c3ccccc3)CC2)c([N+](=O)[O-])c1,-14.1%
15,CCOC(=O)c1cnc2ccc(C)cc2c1NCCN1CCOCC1.Cl,-65.7%
16,O=C(CN1CCN(C(=O)c2ccco2)CC1)Nc1ccccc1-c1ccccc1,-50.5%
17,CCn1cc(C(=O)N(C)Cc2ccc(OC(F)F)cc2)c(=O)c2ccc(C)nc21,-65.1%
18,Cc1cc(-c2ccc(C)c(S(=O)(=O)NCc3cccc(Br)c3)c2)on1,-22.2%
19,NNC(=O)c1ccc(COCC(F)(F)C(F)F)cc1,14.5%
20,Cc1ccccc1NC(=O)CCN1CCN(Cc2ccccc2)CC1,-27.2%
21,Cc1ccc(NC(=O)CSCC(=O)N2c3ccccc3CCc3ccccc32)cc1,7.66%
22,CCN(CC)c1ccc(CN(C)CCc2ccc(OC)c(OC)c2)cc1,-66.1%

row,SMILES,"hERG current change (%, negative = inhibition) at 10uM"
1,COc1ccc(NC(=O)CN(c2ccc([N+](=O)[O-])cc2)S(=O)(=O)c2ccccc2)cc1,-10.3%
2,COc1cc(C)c(/C=C(\C#N)C(=O)Nc2ccc(C)cc2)cc1C(C)C,11.1%
3,CN(C)CC/C=C1\c2ccccc2Sc2cc(F)c(Cl)cc21.Cl,7.2%
4,Cc1ccc(-n2ncc(C(=O)N3CCN(C(=O)c4ccco4)CC3)c2C2CCN(C(=O)OC(C)(C)C)CC2)cc1C,0.366%
5,CC(C)N(CCCNC(=O)CC1Oc2ccccc2NC1=O)Cc1ccccc1 (stereo not shown),-26.3%
6,CCCC(=O)Nc1nnc(-c2ccccc2)o1,7.03%
7,O=C1CCN(CCc2ccccc2)CCN1[C@H](CSc1ccc(Br)cc1)c1ccccc1,-66.2%
8,CCS(=O)(=O)N1CCC(C(=O)NCCCN2CCC(Cc3ccccc3)CC2)CC1,-65.5%
9,COc1ccccc1-c1nnc(SCC(=O)NC2CCS(=O)(=O)C2)n1CCc1ccccc1 (stereo not shown),8.05%
10,O=[N+]([O-])c1ccc(Oc2cccc3cccnc23)c(Cl)c1,-15.4%
11,CCOC(=O)C1(Cc2ccccc2C(F)(F)F)CCN(C(=O)c2cc(C)n(C)n2)CC1,-22.6%
12,Cc1cccc(NC(=O)COc2ccccc2C)n1,7.83%
13,CC(=O)Nc1nc(-c2ccc(Cl)cc2)nc(C)c1C(C)=O,-19.8%
14,COc1ccc(CNC(=O)CN2CCC(n3nnc4cc(F)ccc43)CC2)cc1,-68%
15,CCOC(=O)C1CCCN(Cc2ccc(OC)c(OCc3ccccc3)c2)C1 (stereo not shown),-46.1%
16,Cc1cccc(N=C2NN=C(c3ccccc3F)CS2)c1C,41.8%
17,Cc1ccc(S(=O)(=O)N/N=C/c2cccs2)cc1,9.65%
18,CC1=C(C(N)=O)C(c2cccs2)n2nc(-c3cccc(Cl)c3)nc2N1 (stereo not shown),-24.9%
19,O=C(NCCN1CCOCC1)c1ccc(CS(=O)(=O)c2ccc(Br)cc2)o1,-2.9%
20,CCN1C2=NCCCN2c2ccccc21.Cl,1.64%
21,Cc1ccc(C(=O)NC(=S)N2CCN(C)CC2)cc1,-1.37%
22,COc1ccc(CCNC(=O)CSc2nc(N)cc(=O)[nH]2)cc1OC,29.6%
